Results on 9 compounds are retold here after PubChem BioAssay (NCI).

Molecules are shown by their SMILES. The panel holds about 83,000 compounds, 20% with a hit somewhere; the sample as a whole holds those more often.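 Treatment: one concentration, 48 hours, 96-well format. Scoring: percent growth, with anything below 10 considered active.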 Values without a mark were called inactive. Calls of active or inactive are those of the source.

What all share (assay): NCI-60 one-dose screen, 48 h (100 = growth as untreated, 0 = no growth, -100 = all killed)
Conditions in all cases: 10 µM unless noted

The test system of experiment [1] is DU-145 prostate.
For experiment [2], the system named is K-562 leukemia.
Experiment [3] deals with MALME-3M melanoma.
For experiment [4], the system named is MDA-MB-231 breast.
Experiment [5] deals with RXF 393 renal.
Experiment [6] has as its system SF-268 CNS.
In experiment [7] the test system is SF-539 CNS.
Experiment [8] relates to M14 melanoma.
Experiment [9] has as its system HCT-15 colon.
In experiment [10] the test system is HT29 colon.
In experiment [11] the test system is SNB-75 CNS.
In experiment [12] the test system is SNB-19 CNS.
Experiment [13] concerns PC-3 prostate.
The test system of experiment [14] is SK-MEL-5 melanoma.
Experiment [15] has as its system UACC-62 melanoma.
Experiment [16] deals with LOX IMVI melanoma.
Experiment [17] deals with SK-MEL-28 melanoma.
Experiment [18] deals with SF-295 CNS.
The test system of experiment [19] is UACC-257 melanoma.
Experiment [20] deals with U251 CNS.

On to `O=C1Nc2ccccc2C12CC(c1ccc(Cl)cc1)=NN2` (configuration not stated), for which the growth was 115% in [1]; 94.5% in [2]; 105% in experiment [3]; 89.8% in experiment [4]; 99.4% in experiment [5]; 106% in experiment [6]. Further, the growth was 99.2% in [7]; 98.7% in [8]; 97.7% in [9]; 97.1% in experiment [10]; 76% in experiment [11]; 90.9% in [12]. Moreover, the growth in experiment [13] was 78.2%; in [14] it was 92.4%; in [15], 95%; in experiment [16], 99.5%; in experiment [17], 97.7%.

As to `CCCCCCCCCC(=O)Oc1ccc(/C(=C(/C)c2ccccc2)c2ccc(OCCN3CCCC3)cc2)cc1`, the growth in experiment [1] is 55.9%; in experiment [2] it was -12.4% (active); in experiment [3], -62% (active); in experiment [4], -5.4% (active); in [5] it was -32.4% (active); in [6] it was 38.7%. The growth was -75.1% (active) in experiment [18]; -51.9% (active) in [19]; -13.4% (active) in [9]; -35.5% (active) in experiment [10]; -11.6% (active) in experiment [11]; 6.86% (active) in experiment [12]. Further, the growth is 15.8% in experiment [13]; -98.5% (active) in experiment [14]; -69% (active) in [15]; -72.1% (active) in experiment [16]; -77.9% (active) in experiment [17].

As to `CCCCCN(CCCCC)CCC[C@@H](C)[C@H]1CC[C@H]2[C@@H]3[C@H](OCCCN)C[C@@H]4C[C@H](OCCCN)CC[C@]4(C)[C@H]3C[C@H](OCCCN)[C@]12C`, the growth is 76.5% in [1]; -19.4% (active) in experiment [2]; 62.2% in experiment [3]; 37% in experiment [4]; 87.1% in experiment [5]; 87.5% in experiment [6]. For the same compound, the growth in experiment [7] is -21.9% (active); in [8], 42.8%; in experiment [9], 72.3%; in [10] it was 24.5%; in experiment [11], 70.6%; in experiment [12], 61%. Moreover, the growth in experiment [13] is 80.5%; in [14], 25.1%; in experiment [15], 13.6%; in [16], 3% (active); in [17], 27.9%.

Consider `C=C(CN1CCN(c2cccc(C(F)(F)F)n2)CC1)c1ccc(C(=O)Nc2ccccc2N)cc1`, for which the growth was -23.7% (active) in experiment [1]; 3.45% (active) in experiment [2]; 20% in experiment [3]; 33.5% in experiment [4]; -19.5% (active) in experiment [5]; 8.13% (active) in [18]. In addition, the growth in experiment [7] was 6.53% (active); in experiment [19], 16.6%; in [8], 18.5%; in experiment [9], 12.9%; in experiment [10] it was -23.3% (active); in experiment [11] it was 7.18% (active). Also, the growth was 23.1% in experiment [20]; 22.6% in experiment [13]; -62.2% (active) in [14]; 26.9% in [15]; 8.1% (active) in [16].

Take `CCOC(=O)N1CCN(c2nc(Nc3cc(C)[nH]n3)c3ccccc3n2)CC1`: the growth in experiment [1] was 47.5%; in [2], 17.4%; in experiment [3], 77.6%; in experiment [4], 63.7%; in experiment [6], 42.6%; in experiment [18], 36.5%. Also, the growth in experiment [7] is 46.8%; in experiment [19] it was 65.7%; in experiment [8], 61.6%; in experiment [9], 40.4%; in experiment [10] it was 22.6%; in [11], -21.2% (active). Further, the growth in experiment [12] was 89.2%; in [13], 57.2%; in experiment [14], 57.9%; in [15], 66.8%; in [16] it was 24%; in [17], 59.6%.

For the compound `O=C1Nc2ccccc2/C1=C/C(=N/c1nnc(-c2ccc(Cl)cc2)s1)c1ccccc1`, the growth is 30.5% in experiment [1]; 8.67% (active) in [2]; -26.5% (active) in experiment [3]; 35.5% in [4]; -63.3% (active) in [5]; 55.9% in [6]. For the same compound, the growth in experiment [7] is 27.9%; in experiment [8], 52.2%; in experiment [9], 3.35% (active); in experiment [10], -56.3% (active); in experiment [11], 76.4%; in [12] it was 100%. Moreover, the growth in experiment [13] was 75.7%; in experiment [14] it was 78.3%; in experiment [15] it was 51.7%; in [16] it was -79.3% (active); in experiment [17] it was 61.2%.

Turning to `COc1ccc(-c2nc(Nc3cc(C)[nH]n3)c3ccccc3n2)cc1`, the growth is 61% in [1]; 24.2% in experiment [2]; 79.9% in experiment [3]; 65.3% in experiment [4]; 37.3% in experiment [6]; 48.8% in experiment [18]. In addition, the growth was 15% in experiment [7]; 52% in experiment [19]; 60.4% in [8]; 42.4% in experiment [9]; 17.4% in [10]; -33.5% (active) in [11]. Also, the growth was 53.8% in experiment [12]; 57.2% in experiment [13]; 69% in [14]; 52.9% in experiment [15]; 13.7% in [16]; 61.5% in [17].

Consider `Cc1ccc(NC(=O)c2sc3nc4c(cc3c2N)C(=O)CCC4)cc1C`, for which the growth in experiment [1] was 8.18% (active); in experiment [2], 11.7%; in experiment [3], 48.8%; in [4], 35.3%; in experiment [6] it was 42.7%; in [18] it was 8.72% (active). Also, the growth in [7] was -10.4% (active); in experiment [19] it was 54.2%; in experiment [8], 8.39% (active); in experiment [9], 30.6%; in experiment [10], 9.71% (active); in experiment [11] it was -10.3% (active). Moreover, the growth was 69.3% in [12]; 22.4% in experiment [13]; 26.9% in experiment [14]; 39.6% in experiment [15]; 39.2% in [16]; 37.3% in [17].

Regarding `Nc1cc2nc3ccccc3sc-2cc1=O`, the growth was 21.5% in experiment [1]; 28.5% in [2]; -7% (active) in experiment [3]; 59.2% in experiment [4]; 78.1% in experiment [6]; 65.9% in experiment [18]. For the same compound, the growth in experiment [7] was 98%; in experiment [19] it was 50.8%; in [8] it was 81.2%; in experiment [9], 55.2%; in [10], 94.1%; in experiment [11], 109%. The growth in experiment [12] is 91.7%; in experiment [13] it was 50.8%; in [14], 31.3%; in experiment [15] it was 17.2%; in experiment [16] it was 11%; in [17] it was 46.5%.
